# Compound activity as filed in PubChem.
# Shown are actives, neighbours in structure and some others; about 19% of the full set was active somewhere.
# DT40 TDP1 CPT = DT40-hTDP1 cell growth loss with CPT; chicken DT40 Tdp1-/-;hTDP1 cells + 20 nM CPT, ATP luminescence, 48 h; Potency, µM (titrated, usually from 46.2 µM), for inactives: at the highest dose activity change, negative = growth inhibition, hits mostly inhibitors; 420,000 compounds, 12% hits; AID 686979; also: potency is read from the fitted curve at half-maximal effect; nearly all actives have a fitted effect of over 55% in size
#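 Chicken DT40 Tdp1-/- cells complemented with human TDP1, 400 cells/well, exposed to compounds plus 20 nM camptothecin for at least 48 h at 37 C; viability read as ATP content by CellTiter-Glo luminescence.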
# HT1080-NT tox = kills 2HG-producing HT-1080-NT fibrosarcoma cells; HT-1080-NT fibrosarcoma viability, CellTiter-Glo ATP luminescence, 48 h; Potency, µM (doses to about 46.1 µM), without a hit: at the highest dose activity, negative = less viability, usual class: cytotoxic; 360,000 compounds, 1.6% hits;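 also: NT is the 2HG producing partner of a matched IDH1 knockdown line; potency is read from the fitted curve at half-maximal effect; 0% = DMSO-treated cells and -100% = media-only wells without cells; nearly all actives have a fitted effect of over 55% in size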
#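 750 cells/well, RPMI + 5% FBS; 2 h settle, compound pin-transfer, 48 h at 37 degrees C. CellTiter-Glo 10 min RT, luminescence. Normalized to DMSO and media-only wells.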
# TDP1 cell noCPT = qHTS for Inhibitors of human tyrosyl-DNA phosphodiesterase 1 (TDP1): qHTS in cells in absence of CPT. DT40 Tdp1-/- hTDP1 cells, no CPT, ATP luminescence, 48 h. AID 686978, 2013. Potency, µM (doses to about 46.2 µM), for inactives: at the top dose activity change, negative = growth inhibition, usual class: inhibitors. 420,000 compounds, 15% hits; also: potency is read from the fitted curve at half-maximal effect; nearly all actives have a fitted effect of over 55% in size
#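 Chicken DT40 Tdp1-/- cells complemented with human TDP1, screened without camptothecin (DMSO vehicle only), 400 cells/well. Compounds pin-transferred, cells incubated at 37 °C for at least 48 hr. Growth read as ATP-dependent luminescence (CellTiter-Glo, 30 min at RT).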
# HT1080 IDH1KD tx = toxicity to HT-1080 IDH1 knockdown cells (counter line); HT-1080 IDH1 knockdown viability, ATP luminescence, 48 h; Potency, µM (highest dose often 46.1 µM), for inactives: at the top dose activity, negative = toxicity, usual class: cytotoxic; 360,000 compounds, 2% hits;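 also: potency is read from the fitted curve at half-maximal effect; 0% = DMSO wells and -100% = cell-free medium wells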
#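 CellTiter-Glo luminescence after 48 h compound exposure at 37 degrees C of IDH1-knockdown HT-1080 cells in 5% FBS RPMI. %Activity scaled between DMSO wells and cell-free media wells, with curves fitted and assigned curve classes.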
# IL1B secr inh = inhibitors of inflammasome signaling (IL-1 beta secretion); THP-1 LPS/ATP IL-1B secretion, AlphaLISA, 16 h; active compounds read low; activity change, % at 57.5 µM; 360,000 compounds, 4.7% hits; AID 743279; in the data active = activity change below about -50%; inconclusive = mostly about -30% to -49%
#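 THP-1 cells pretreated 1 hr with compounds (up to 57.5 uM final), then stimulated with LPS (250 ng/mL final) plus ATP (1.25 mM final); secreted IL-1B measured by AlphaLISA after 16 hr, decreased signal indicating inhibition.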
# The depositor's hits bear a star; i = inactive; ? = inconclusive; . = not tested or not shown; [ ] = dose if it differs, or a comment. Unless noted, calls follow the shape of the dose curve; as a rule, active = well fitted curve in the direction sought with a large enough effect; inconclusive = small, poorly fitted or top-dose-only effect, or another doubt; inactive = no such curve, though single readings can be large; an effect the other way counts as inactive or inconclusive. Unless noted, % is scaled to controls: 0 for no effect and ±100 for the full control effect.
SMILES,DT40 TDP1 CPT,HT1080-NT tox,TDP1 cell noCPT,HT1080 IDH1KD tx,IL1B secr inh
CC(C)(C)C(c1nc2ccccc2[nH]1)n1c(-c2cccc(S(C)(=O)=O)c2)nc2ccccc21 (stereo unspecified),10µM*,2%,13µM*,9%,?
CCCCCCC(C)OC(=O)c1ccccc1C(=O)O (stereo unspecified),-3%,0%,-6%,1%,8
Cc1cccc(N(C)S(=O)(=O)c2c(C(=O)N3CCCCCC3)c(C)n(C)c2C)c1,16µM*,.,21µM*,.,.
COc1ccc(C(c2nnnn2CCc2ccccc2)N2CCN(C)CC2)cc1OC (stereo unspecified),-12%,9%,-3%,-2%,-7
CCOC(=O)C1=C(C)N(CCCC(=O)O)C(=O)NC1c1cccs1 (stereo unspecified),-3%,21%,1%,11%,16
COc1ccc(C(C)=O)cc1CSc1nnc(-c2ccccc2O)n1-c1ccccc1,?,2%,?,-25%,-10
COc1ccc(CCNC(=O)C(=O)NCc2cccs2)cc1OC,?,-18%,29µM*,-6%,28
Cc1noc(C)c1COc1ccc(C(=O)OCC(=O)NCc2ccccc2Cl)cc1,?,-28%,29µM*,-29%,-8
O=C(C1CCN(S(=O)(=O)c2ccccc2F)CC1)N1CCN(Cc2ccc3c(c2)OCO3)CC1,21µM*,-11%[9.24 µM],?,0%,-12
Cc1cc(Cl)ccc1NC(=S)NC1CCCC1,?,5%,21µM*,5%,-9
CCOc1ccc(CN(C)C(C)C(=O)NCc2ccccc2)cc1 (stereo unspecified),?,6%,?,-3%,11
CC(=O)Nc1ccc2c(c1)nc(CCNC(=O)c1ccco1)n2C,-4%,9%,10%,21%,-6
CCCN(CC(=O)Nc1ccccc1OC)C(=O)C1CCCC1,?,-3%,21µM*,-1%,4
NC(=O)c1cc(S(=O)(=O)N2CCCC2)ccc1OCCOc1ccccc1,-5%,4%,-22%,5%,-51*
CO/N=C/c1ccc(N2CCCC2)c([N+](=O)[O-])c1,2%,-4%,3%,-18%,0
C=CCN(C)NC(=S)Nc1ccccc1,9%,22%,-13%,19%,-4
COc1cccc(OCc2cc(C(=O)N(C)Cc3nc(C)cs3)no2)c1,?,11%,?,13%,-2
CCOC(=O)c1sc(=NC(=O)c2ccco2)n(C)c1C,6%,-4%,-15%,-6%,56
N#Cc1cccc(NC(=O)CCNS(=O)(=O)c2ccc3[nH]c(=O)oc3c2)c1,2%,-2%,15%,0%,-4
COc1cccc(/C=N/Nc2nc(C)cc(=O)[nH]2)c1OC,-4%,15%,-4%,-1%,25
O=C1C(Cl)=C(NC(=O)c2ccccc2)C(=O)C(Cl)=C1NC(=O)c1ccccc1,1.3µM*,10µM*,2.6µM*,8.2µM*,-99*
COc1ccc(-c2ccc(CN3C(C(C)C)C(=O)N(Cc4cn(CC5CCCCC5)nn4)CCS3(=O)=O)cc2)cc1 (stereo unspecified),15µM*,-19%,16µM*,-27%,-6
O=C(Nc1nc2n(n1)C(c1ccc(Cl)cc1)C=C(c1ccccc1)N2)c1ccco1 (stereo unspecified),21µM*,.,21µM*,.,.
CC(=O)Nc1ccccc1OCC(=O)NC(C)c1ccc(F)cc1 (stereo unspecified),13µM*,4%,?,-19%,-9
Cc1ccc(S(=O)(=O)N2C[C@@H]3[C@H]4CC[C@H](C4)[C@@H]3[C@@H](C)[C@@H]2c2cn(Cc3ccccc3)c3ncccc23)cc1,23µM*,0%,21µM*,-4%,-18
SMILES,DT40 TDP1 CPT,HT1080-NT tox,TDP1 cell noCPT,HT1080 IDH1KD tx,IL1B secr inh
c1ccc2c(c1)ncn2CCCCOc1ccc2c(c1)CCC2,?,-3%,29µM*,3%,-29
COc1ccc(CN(C)CC(O)COc2ccc(-c3ccccc3)cc2)cc1OC (stereo unspecified),18µM*,?,?,21µM*,-71*
COC(=O)c1sccc1-c1ccc(C(=O)Nc2cccc(Cl)c2)o1,?,-6%,23µM*,-7%,11
N/C(=N\c1nc2c(c(=O)[nH]1)CCC2)Nc1ccccc1,-7%,20%,-11%,?,-1
COCOCCn1cc(CN2CCS(=O)(=O)N(Cc3ccc(-c4ccc(Cl)cc4)cc3)C(CC(C)C)C2=O)nn1 (stereo unspecified),?,?,23µM*,?,5
O=S(=O)(/N=C(/Nc1ccc(Cl)c(S(=O)(=O)N2CCOCC2)c1)c1ccc(F)cc1)c1ccccc1,?,-15%,?,-10%,-18
O=C1C=C(N(CCO)Cc2ccccc2)c2ccccc2C1=O,18µM*,8.2µM*,21µM*,15µM*,-98*
CCCC(=O)Nc1nc2ccc(NC(=O)c3ccc(Br)o3)cc2s1,?,-18%,23µM*,-11%,-61*
Cn1c(SCC(=O)NCC2CCCO2)ncc(C(=O)Nc2ccccc2)c1=O (stereo unspecified),26µM*,-18%,23µM*,-8%,-74*
Cc1noc(/C=C/c2ccco2)c1S(=O)(=O)N1CCC(C(=O)N2c3ccccc3CC2C)CC1 (stereo unspecified),15µM*,-1%,18µM*,-7%,?
CC(C)Cn1c(N)c(C(=O)COC(=O)c2ccccc2Cl)c(=O)n(C)c1=O,?,-15%,?,0%,1
Cc1ccc(-n2c(SCC(N)=O)nc3c(c2=O)C2(CCCC2)Cc2ccccc2-3)cc1,-25%,-6%,?,-4%,-63*
COC(=O)n1ccc(C(=O)Nc2ccccc2F)n1,0%,13%,?,10%,-9
CC1CC(N(C(=O)c2ccc(Cl)cc2)c2ccccc2)c2ccccc2N1C(=O)c1ccco1 (stereo unspecified),12µM*,?,5.8µM*,?,?
CCn1c(=O)c(C(=O)Nc2ccccn2)c(O)c2ccccc21,5%,4%,?,3%,53
CCC(=O)N1c2ccccc2CC1C(=O)NCCCN1CCN(c2cc(C)ccc2C)CC1 (stereo unspecified),21µM*,.,?,.,.
Cc1ccc(C(C)C)c(OCC(=O)Nc2ccc3c(c2)nc(CN2CCCC2)n3C)c1,?,16µM*,15µM*,23µM*,-50*
Cc1cc(N2CCOCC2)nc(SCc2ccc(Cl)cc2Cl)n1,14%,-8%,?,7%[9.24 µM],-14
Cn1c(=O)[nH]c(=O)c2c1nc([N+](=O)[O-])n2Cc1ccccc1,0.65µM*,2.6µM*,1µM*,3.3µM*,.
